Laboratory results published in ChEMBL document CHEMBL3988442, “University of Dundee, Small-Polar-MMV Screening Library” (2021).
For some assays here: Measured potencies and affinities stand elsewhere.

How the values were obtained:
Parameters in all cases: scale not given: direction of the effect not stated beside the values
[1] = target: Protein translocase subunit SecA (Escherichia coli (strain K12)) (UniProt P10408); experiment: Assay to Identify E. coli SecA ATPase Inhibitors; type: functional; conditions: 30 µM
[2] = target: T1, Ubiquitin-activating enzyme e1, putative (Leishmania donovani (strain BPK282A1)) (UniProt E9BSI1); experiment: Leishmania donovani Ubiquitin Activating Enzyme (LdE1); type: functional; conditions: 30 µM
T1 sequence (whole entry): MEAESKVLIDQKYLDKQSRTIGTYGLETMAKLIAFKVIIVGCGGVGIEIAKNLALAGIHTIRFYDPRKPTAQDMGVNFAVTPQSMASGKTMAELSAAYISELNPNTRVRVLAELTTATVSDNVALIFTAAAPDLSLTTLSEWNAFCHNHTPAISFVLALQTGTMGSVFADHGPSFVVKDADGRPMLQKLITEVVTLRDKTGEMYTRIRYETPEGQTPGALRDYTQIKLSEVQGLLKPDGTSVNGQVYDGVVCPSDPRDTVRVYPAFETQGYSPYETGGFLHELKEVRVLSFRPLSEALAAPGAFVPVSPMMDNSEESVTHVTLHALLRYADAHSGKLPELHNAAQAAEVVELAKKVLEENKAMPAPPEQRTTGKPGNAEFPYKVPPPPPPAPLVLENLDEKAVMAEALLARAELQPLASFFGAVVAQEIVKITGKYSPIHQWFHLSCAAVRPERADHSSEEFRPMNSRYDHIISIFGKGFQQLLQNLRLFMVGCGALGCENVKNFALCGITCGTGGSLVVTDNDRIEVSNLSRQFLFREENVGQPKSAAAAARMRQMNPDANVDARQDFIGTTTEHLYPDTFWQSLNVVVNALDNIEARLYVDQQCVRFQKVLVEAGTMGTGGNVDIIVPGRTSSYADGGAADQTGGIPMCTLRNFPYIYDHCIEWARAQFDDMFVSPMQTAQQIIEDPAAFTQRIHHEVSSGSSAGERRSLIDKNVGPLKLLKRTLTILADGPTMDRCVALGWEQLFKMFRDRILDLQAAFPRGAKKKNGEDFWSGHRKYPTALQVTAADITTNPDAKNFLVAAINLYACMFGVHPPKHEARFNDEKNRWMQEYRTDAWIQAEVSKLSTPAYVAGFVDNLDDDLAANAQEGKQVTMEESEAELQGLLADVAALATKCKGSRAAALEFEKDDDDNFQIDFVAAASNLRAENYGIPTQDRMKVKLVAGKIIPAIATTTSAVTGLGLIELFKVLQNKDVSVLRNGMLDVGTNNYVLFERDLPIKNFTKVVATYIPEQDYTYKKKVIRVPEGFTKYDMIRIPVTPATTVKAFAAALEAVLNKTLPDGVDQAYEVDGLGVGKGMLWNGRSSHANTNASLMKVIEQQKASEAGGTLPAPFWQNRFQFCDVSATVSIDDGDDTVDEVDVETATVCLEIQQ

[3] = target: AMP-activated protein kinase, AMPK (Homo sapiens) (UniProt P54646+O43741+P54619+Q9UGJ0+Q9Y478+Q13131+Q9UGI9); experiment: AMP-dependent Kinase enzyme assay. An in vitro enzyme assay that detects ADP turnover that is directly proportional to AMPK activity. This uses naive AMPK that is activated during the assay with MK-8722; type: functional; conditions: 30 µM
[4] = target: Sialic acid-binding Ig-like lectin 9 (Homo sapiens) (UniProt Q9Y336); experiment: Hs-Siglec9 ALPHAscreen SOP 20170721; conditions: 10 µM
Trypanosoma cruzi = experiment: Trypanosoma cruzi phosphomannomutase and mannose-1-phosphate guanylyltransferase assay; type: functional; conditions: 10 µM
[5] = target: T2, Arginase-2, mitochondrial (Homo sapiens) (UniProt P78540); experiment: in vitro enzyme assay to detect the production of urea directly proportional to the activity of Arginase II; type: functional; conditions: 33.3 µM; further: in the data most compounds retested in dose-response had high values
T2 sequence (whole entry): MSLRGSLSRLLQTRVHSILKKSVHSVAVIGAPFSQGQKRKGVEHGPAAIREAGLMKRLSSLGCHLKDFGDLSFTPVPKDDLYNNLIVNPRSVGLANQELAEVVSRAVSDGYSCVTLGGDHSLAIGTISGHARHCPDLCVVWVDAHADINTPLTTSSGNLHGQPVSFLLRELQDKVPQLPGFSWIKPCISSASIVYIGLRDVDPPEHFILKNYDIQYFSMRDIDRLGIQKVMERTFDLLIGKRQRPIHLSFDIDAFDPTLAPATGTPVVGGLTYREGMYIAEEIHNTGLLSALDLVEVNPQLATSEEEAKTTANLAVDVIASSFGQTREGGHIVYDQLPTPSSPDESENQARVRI

[6] = target: T3, Proteasome subunit beta (Trypanosoma cruzi) (UniProt O96673); experiment: Trypanosoma cruzi proteasome chymotrypsin-like activity (TcProtChymo) assay.; further: in the data most compounds retested in dose-response had high values; type: functional; conditions: 9.37 µM
T3 sequence (whole entry): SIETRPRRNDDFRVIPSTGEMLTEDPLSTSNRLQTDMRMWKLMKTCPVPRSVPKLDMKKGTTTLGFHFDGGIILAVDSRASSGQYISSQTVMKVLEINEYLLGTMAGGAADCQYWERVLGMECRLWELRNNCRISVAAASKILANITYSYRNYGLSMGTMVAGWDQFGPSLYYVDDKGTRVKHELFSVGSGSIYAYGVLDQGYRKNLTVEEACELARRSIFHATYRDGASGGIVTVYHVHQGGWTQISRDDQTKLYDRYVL

Homo sapiens = species: Homo sapiens; experiment: To identify inhibition of the IFN signalling (Jak-Stat) pathway via expression of an eGFP reporter gene under the control of an IFN-stimulated response element (ISRE) containing MxA promoter.; type: functional; conditions: 30 µM
[7] = target: T4, Tyrosyl-tRNA synthetase, putative (Trypanosoma cruzi (strain CL Brener)) (UniProt Q4DSP6); experiment: Trypanosoma cruzi tyrosyl tRNA synthetase (TcYRS) _High Tyrosine SOP; type: functional; conditions: 30 µM; further: in the data most compounds retested in dose-response had high values
T4 sequence (whole entry): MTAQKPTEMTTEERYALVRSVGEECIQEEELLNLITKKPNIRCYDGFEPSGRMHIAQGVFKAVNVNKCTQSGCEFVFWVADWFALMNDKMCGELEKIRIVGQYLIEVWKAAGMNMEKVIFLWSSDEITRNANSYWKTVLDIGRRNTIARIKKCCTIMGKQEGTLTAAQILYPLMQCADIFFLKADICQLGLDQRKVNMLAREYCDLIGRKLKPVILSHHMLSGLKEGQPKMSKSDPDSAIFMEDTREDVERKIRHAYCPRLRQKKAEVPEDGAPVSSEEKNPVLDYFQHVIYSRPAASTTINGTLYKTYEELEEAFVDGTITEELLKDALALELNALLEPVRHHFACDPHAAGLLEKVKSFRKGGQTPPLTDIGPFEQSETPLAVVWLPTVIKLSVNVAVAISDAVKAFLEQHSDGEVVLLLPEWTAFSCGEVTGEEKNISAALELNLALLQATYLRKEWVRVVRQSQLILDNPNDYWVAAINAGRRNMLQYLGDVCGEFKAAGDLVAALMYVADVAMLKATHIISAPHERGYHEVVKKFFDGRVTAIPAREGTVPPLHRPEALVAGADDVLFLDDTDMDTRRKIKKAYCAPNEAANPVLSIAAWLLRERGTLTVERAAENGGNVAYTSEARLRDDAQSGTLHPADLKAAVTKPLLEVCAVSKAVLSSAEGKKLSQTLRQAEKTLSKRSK

[8] = target: T4, Tyrosyl-tRNA synthetase, putative (Trypanosoma cruzi (strain CL Brener)); experiment: Trypanosoma cruzi tyrosyl tRNA synthetase (TcYRS) SOP; type: functional; conditions: 30 µM
[9] = target: Chromo domain-containing protein 1 (Saccharomyces cerevisiae (strain ATCC 204508 / S288c) (Baker's yeast)) (UniProt P32657); experiment: ScCHD-1 Enzyme Inhibition Assay; type: functional; conditions: 30 µM; further: in the data most compounds retested in dose-response had high values
Chromo domain-containing protein 1 (Saccharomyces cerevisiae (strain ATCC 204508 / S288c) (Baker's yeast)), sequence (P32657 whole entry, the tested form may be a part): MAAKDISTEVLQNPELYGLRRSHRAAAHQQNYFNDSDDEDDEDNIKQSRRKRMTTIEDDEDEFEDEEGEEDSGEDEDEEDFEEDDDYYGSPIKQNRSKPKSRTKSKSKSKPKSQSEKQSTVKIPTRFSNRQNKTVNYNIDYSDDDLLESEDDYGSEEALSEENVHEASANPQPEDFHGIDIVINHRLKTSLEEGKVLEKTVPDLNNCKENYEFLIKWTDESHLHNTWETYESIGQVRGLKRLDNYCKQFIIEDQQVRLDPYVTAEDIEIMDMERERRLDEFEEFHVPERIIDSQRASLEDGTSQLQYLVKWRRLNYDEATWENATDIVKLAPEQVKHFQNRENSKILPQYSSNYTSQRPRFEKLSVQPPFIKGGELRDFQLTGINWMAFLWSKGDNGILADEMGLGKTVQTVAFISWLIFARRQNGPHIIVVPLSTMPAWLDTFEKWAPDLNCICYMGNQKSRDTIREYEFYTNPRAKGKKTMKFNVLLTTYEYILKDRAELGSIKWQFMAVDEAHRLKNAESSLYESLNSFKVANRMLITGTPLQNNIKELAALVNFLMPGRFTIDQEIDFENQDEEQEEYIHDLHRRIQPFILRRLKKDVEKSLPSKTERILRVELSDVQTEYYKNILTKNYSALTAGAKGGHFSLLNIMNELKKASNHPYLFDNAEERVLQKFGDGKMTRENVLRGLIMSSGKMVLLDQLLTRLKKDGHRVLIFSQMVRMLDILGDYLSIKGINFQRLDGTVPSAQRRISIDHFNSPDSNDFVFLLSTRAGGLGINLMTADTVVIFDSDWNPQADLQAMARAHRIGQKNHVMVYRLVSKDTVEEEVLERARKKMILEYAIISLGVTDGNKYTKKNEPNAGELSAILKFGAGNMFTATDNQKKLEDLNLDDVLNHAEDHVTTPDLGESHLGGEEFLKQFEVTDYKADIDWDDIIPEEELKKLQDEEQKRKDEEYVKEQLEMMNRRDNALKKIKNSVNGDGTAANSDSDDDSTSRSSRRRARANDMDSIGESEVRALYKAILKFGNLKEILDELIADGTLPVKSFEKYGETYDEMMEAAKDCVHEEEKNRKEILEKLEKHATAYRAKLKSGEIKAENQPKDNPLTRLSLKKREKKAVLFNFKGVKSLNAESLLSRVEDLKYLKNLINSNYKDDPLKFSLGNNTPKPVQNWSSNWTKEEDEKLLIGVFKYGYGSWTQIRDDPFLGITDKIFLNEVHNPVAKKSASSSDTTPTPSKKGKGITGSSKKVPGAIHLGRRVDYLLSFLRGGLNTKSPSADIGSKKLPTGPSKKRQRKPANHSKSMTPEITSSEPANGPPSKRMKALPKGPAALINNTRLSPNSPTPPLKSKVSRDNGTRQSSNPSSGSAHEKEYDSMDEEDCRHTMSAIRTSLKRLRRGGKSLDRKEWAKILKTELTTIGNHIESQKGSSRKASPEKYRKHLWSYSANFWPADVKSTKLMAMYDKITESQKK

Sialic acid-binding Ig-like lectin 9 (Homo sapiens), sequence (Q9Y336 whole entry): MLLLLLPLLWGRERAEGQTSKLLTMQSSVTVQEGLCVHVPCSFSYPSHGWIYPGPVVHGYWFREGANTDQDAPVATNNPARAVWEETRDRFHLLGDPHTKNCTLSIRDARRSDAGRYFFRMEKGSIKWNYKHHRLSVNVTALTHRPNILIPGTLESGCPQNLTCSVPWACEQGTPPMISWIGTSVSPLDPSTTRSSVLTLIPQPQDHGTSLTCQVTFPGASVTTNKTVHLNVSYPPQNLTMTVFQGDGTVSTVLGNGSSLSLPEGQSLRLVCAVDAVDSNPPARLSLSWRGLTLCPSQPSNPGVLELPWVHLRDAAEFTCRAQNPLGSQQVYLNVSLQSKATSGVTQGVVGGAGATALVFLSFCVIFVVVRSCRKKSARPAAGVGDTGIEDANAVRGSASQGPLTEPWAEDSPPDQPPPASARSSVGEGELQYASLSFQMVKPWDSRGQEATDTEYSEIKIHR
Protein translocase subunit SecA (Escherichia coli (strain K12)), sequence (P10408 whole entry): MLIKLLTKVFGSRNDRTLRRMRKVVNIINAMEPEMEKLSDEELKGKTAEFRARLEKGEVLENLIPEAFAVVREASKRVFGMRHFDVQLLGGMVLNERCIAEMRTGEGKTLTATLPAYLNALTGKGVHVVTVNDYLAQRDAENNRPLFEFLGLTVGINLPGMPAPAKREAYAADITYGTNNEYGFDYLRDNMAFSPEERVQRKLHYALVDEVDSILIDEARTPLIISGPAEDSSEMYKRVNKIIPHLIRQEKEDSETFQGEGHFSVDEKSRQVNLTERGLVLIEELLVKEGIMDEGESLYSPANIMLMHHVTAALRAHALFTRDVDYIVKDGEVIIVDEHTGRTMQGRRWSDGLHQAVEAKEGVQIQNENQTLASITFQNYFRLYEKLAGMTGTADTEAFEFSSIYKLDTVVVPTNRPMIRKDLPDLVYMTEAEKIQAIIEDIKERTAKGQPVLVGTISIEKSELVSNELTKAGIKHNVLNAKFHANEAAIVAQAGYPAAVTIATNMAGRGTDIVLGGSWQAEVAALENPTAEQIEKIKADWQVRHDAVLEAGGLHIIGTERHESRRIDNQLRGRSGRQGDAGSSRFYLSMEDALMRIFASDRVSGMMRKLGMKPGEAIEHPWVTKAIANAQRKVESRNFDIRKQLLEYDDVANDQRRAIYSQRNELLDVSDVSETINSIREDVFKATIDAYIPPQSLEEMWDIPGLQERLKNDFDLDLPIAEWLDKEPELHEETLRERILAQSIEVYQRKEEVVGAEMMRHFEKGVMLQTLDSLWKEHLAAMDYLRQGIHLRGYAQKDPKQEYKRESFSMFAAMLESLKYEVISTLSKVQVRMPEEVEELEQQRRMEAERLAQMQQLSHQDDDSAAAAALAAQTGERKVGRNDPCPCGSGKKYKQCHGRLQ

| Compound | Percent Effect [1] | Percent Effect [2] | Percent Effect [3] | Percent Effect [4] | Percent Effect (Trypanosoma cruzi) | Percent Effect [5] | Percent Effect [6] | Percent Effect (Homo sapiens) | Percent Effect [7] | Percent Effect [8] | Percent Effect [9] |
| --- | --- | --- | --- | --- | --- | --- | --- | --- | --- | --- | --- |
| c1cnn(CC2CN(CC3CCCC3)CCO2)c1 (stereo not given) | -5.26% | 3.8% | -0.822% | 1.53% | 0.308% | 0.645% | 10.6% | -2.54% | 5.21% | -15.2% | -17.2% |
| CN(C)S(=O)(=O)c1ccc(CN2CCCC2CO)o1 (stereo not given) | -4.59% | 0% | -2.33% | 10.6% | -0.84% | -2.88% | -3.3% | 11.2% | 4.43% | 3.7% | 1.24% |
| Cc1ccc(NC(=O)NC(C)C(=O)N2CCS(=O)(=O)CC2)cc1 (stereo not given) | -3.85% | 5.41% | 2.74% | 5.55% | -1.74% | -11.9% | 12.4% | 11.4% | -0.529% | 12.2% | -2.08% |
| Cc1nc(CNC(=O)NCC(O)c2ccc(F)c(F)c2)cs1 (stereo not given) | -1.38% | 10.8% | 1.17% | -3.81% | 3.25% | -3.51% | 16.3% | 23.3% | 7.92% | 18.3% | -5.03% |
| Cc1ncc2c(n1)CCCC2NC(=O)c1ccncc1 (stereo not given) | -8.52% | 2.6% | -3.85% | 1.2% | -1.87% | -1.38% | 3.16% | 0.503% | 1.07% | -3.7% | -0.226% |
| Cc1nc(CN2CCCN(C(=O)C3(C#N)CCCCC3)CC2)cs1 | -5.19% | 5.06% | -4.31% | 9.63% | -1.79% | 0% | 7.12% | 13.8% | 6.4% | 13.9% | -3.28% |
| CNS(=O)(=O)c1cccc(CNC(=O)c2c(C)nn(C)c2C)c1 | -5.54% | 11.4% | -3.57% | -3.8% | -2.15% | 1.07% | 9.78% | 30.5% | -1.04% | 2.53% | -12.7% |
| CCc1nnsc1C(=O)N1CCOC(c2nc(C)n[nH]2)C1 (stereo not given) | -5.12% | 8.86% | -2.61% | -4.1% | 0.718% | -0.215% | 8.23% | -0.829% | 5.21% | 17.7% | -30.2% |
| COc1ccnc(N2CCN(C(=O)CN3CCCC3=O)CC2)n1 | -4.51% | 18.4% | -5.08% | -0.685% | 2.52% | 2.88% | 7.02% | 2.97% | 8.37% | 25.9% | -11.5% |
| c1ccc(-n2cc(CN3CCCC(Cn4cncn4)C3)nn2)cc1 (stereo not given) | -2.56% | 3.8% | 7.41% | 3.66% | -3.79% | -0.215% | 15.4% | 12.2% | 7.29% | 12.7% | -25.5% |
